D3 ag: agonists of human D3 dopamine receptor; 410,000 compounds, 0.58% hits; D3R DiscoveRx beta-arrestin cells, luminescence, 90 min; P35462; max activation, %; in the data active means max activation above about 30%; further: 0% is about no effect
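Cells at 1500/well, incubated overnight, then treated with pinned compounds (dopamine as control) for 90 min at 37 degrees C. DiscoveRx reagent added for 30 - 60 minutes at room temperature; luminescence read.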
MmCpn inh: blocks the Methanococcus maripaludis chaperonin Mm-Cpn; purified Mm-Cpn ATPase, ADP Transcreener TR-FRET; Potency, µM (series often up to 76.9 µM), without a hit: at the highest dose activity, negative = inhibition, hits mostly inhibitors; 330,000 compounds, 0.031% hits; AID 504842; active means well fitted inhibition curve with a large enough effect; inconclusive means small, poorly fitted or top-dose-only effect; further: potency means the concentration at half of the fitted maximal effect; on the % scale 0 is the no-effect control and ±100 the full control effect; nearly all actives have a fitted effect of over 80% in size
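Compound-treated chaperonin, 25 nM final, turns over 10 uM ATP at 37°C for 30 min following a 10 min preincubation; ADP generated competes with ADP-d2 for Eu-cryptate antibody, lowering FRET.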
Rango release inh: inhibitors of RanGTP-induced Rango-importin beta complex dissociation | 340,000 compounds, 0.071% hits | Biochemical FRET Rango-importin beta, RanGTP-induced dissociation | Potency, µM (highest dose often 46.1 µM), inactives show at the top dose activity change, negative = inhibition | O95149+P62826 | AID 540253; further: potency means the concentration at half of the fitted maximal effect; % of control where 0% means no effect; nearly all actives have a fitted effect of over 45% in size
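Two FRET readings bracket the reaction: one 5 min after compound meets Rango–importin beta, another 45 min after RanGTP-RCC1 (0.6 uM Ran, 0.2 uM RCC1, 2 mM GTP) is added. Only the second defines inhibition.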
Rango-impB inh: prevents formation of the Rango-importin beta complex; 340,000 compounds, 0.031% hits; Rango CFP/YFP FRET sensor + importin beta, 45 min; Q14974; Potency, µM (series often up to 92.2 µM), without a hit: at the top dose inhibition of complex formation; AID 540263;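 further: potency means the concentration at half of the fitted maximal effect; 0% = DMSO wells and 100% = buffer wells lacking importin beta; nearly all actives have a fitted effect of over 15% in size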
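FRET biosensor (snurportin 1 IBB flanked by EYFP and cerulean), 50 nM, with compound 5 min, then 0.125 microM importin beta in PBS, 1 mM DTT, 0.02% Tween-20, 0.1% BSA. CFP/YFP ratio read after 45 min at room temperature; pre-read flags interference.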
TSG101-PTAP inh: blocks PTAP/TSG101 interaction to inhibit HIV-1 budding; Fluorescence polarization, FITC-PTAP peptide / Tsg101 binding; Potency, µM (titrated, usually from 115 µM), inactives show top-dose activity change, negative = inhibition, actives largely listed as inhibitors; 340,000 tested, under 10 active; AID 493005; active means well fitted inhibition curve with a large enough effect in the main read-out, with a control signal flat, not every such curve was filed as active; inconclusive means small, poorly fitted or top-dose-only effect, or effect the other way, or a change in a side signal; inactive means no such curve, though single readings can be large or run the other way; further: potency means the concentration at half of the fitted maximal effect; % of control where 0% means no effect
Target sequence (Q99816 whole entry, looked up): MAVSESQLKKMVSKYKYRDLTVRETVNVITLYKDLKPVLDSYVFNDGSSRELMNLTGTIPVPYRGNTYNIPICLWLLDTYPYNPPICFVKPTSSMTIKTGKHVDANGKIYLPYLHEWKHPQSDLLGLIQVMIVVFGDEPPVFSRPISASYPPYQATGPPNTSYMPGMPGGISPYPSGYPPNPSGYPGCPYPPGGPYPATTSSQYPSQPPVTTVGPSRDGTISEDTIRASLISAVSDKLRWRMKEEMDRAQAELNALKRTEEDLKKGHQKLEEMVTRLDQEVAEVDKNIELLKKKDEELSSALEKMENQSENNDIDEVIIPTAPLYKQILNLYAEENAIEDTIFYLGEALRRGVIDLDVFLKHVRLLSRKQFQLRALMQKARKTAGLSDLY
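Steps: Tsg101 binding domain dispensed (10 uM final), compounds pinned in DMSO, FITC-labeled PTAP-motif peptide added (50 nM final); after 20 min binding at room temperature, polarization measured.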
D3 antag: D3 dopamine receptor (human) antagonism. D3R cells, DiscoveRx beta-arrestin luminescence, antagonist mode; stronger effect = lower value. max response, negative = inhibition, %. 360,000 compounds, 2.5% hits. AID 652054; in the data active means max response below about -50%; inconclusive means no clear call, values can overlap the other calls; further: on the % scale 0 is the no-effect control and ±100 the full control effect
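Cells expressing the human receptor were seeded at 1500 cells/well, incubated overnight at 37 degrees C in 5% CO2, then exposed to library compounds with dopamine controls for 90 minutes at 37 degrees C before luminescent detection.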
Starred values were filed as active, the others as inactive; ? = inconclusive; · = no result shown; [ ] = dose if it differs, or a comment. Only some compounds are listed: those with a hit (about 2.9% of all), similar ones and a draw of the others. Unless noted, the call rests on the fitted dose curve.

SMILES | D3 ag | MmCpn inh | Rango release inh | Rango-impB inh | TSG101-PTAP inh | D3 antag
CCc1ccccc1NC(=O)Cn1ccn(-c2ccc(OC)cc2)c(=O)c1=O | -2 | -1% | ? | 1% | -3% | -8
COc1ccc(NS(=O)(=O)c2ccc(N/N=C(\C)c3ccncc3)c([N+](=O)[O-])c2)cc1 | -12 | 2% | 6% | 6% | -1% | -65*
O=[N+]([O-])c1ccc(/C=N/n2c(-c3cccnc3)n[nH]c2=S)cc1 | -15 | 2% | 0% | ? | 0% | -56*
CC(C)[C@H]1CN=C2N(CCNC(=O)CCC3CCCCC3)[C@H](Cc3ccc(O)cc3)CN21 | -62 | · | -9% | 0% | 0% | -83*
CC(C)Cn1c(=O)c2sccc2n2c(CCCC(=O)N3CCN(c4ccc(F)cc4)CC3)nnc12 | -11 | · | · | · | · | ·
COc1ccc(-c2c(-c3ccccc3OC)sc3ccccc23)cc1OC | 19 | 35µM* | 2% | 3% | -3% | -17
O=C1CC(N2CCN(C/C=C/c3ccccc3)CC2)C(=O)N1Cc1cccs1 (stereo unspecified) | -8 | 1% | -11% | 0% | 0% | -63*
Cc1ccc(-c2nn3c(C)nnc3c3ccccc23)cc1S(=O)(=O)NC(C)c1ccccc1 (stereo unspecified) | -11 | -27% | 2% | 0% | 2% | -54*
Cc1ccc(C)c(NC(=O)C2(C)CCN2C(=O)C(C)C)c1 (stereo unspecified) | 6 | · | · | · | · | -4
O=C(/C=C/c1ccccc1)NC(=S)Nc1ccc(CN2CCOCC2)cc1 | -17 | 1% | 9% | -1% | 0% | -57*
COc1ccccc1-c1n[nH]c(=S)o1 | -11 | ? | -6% | 1% | -4% | -82*
COc1ccc(OCCNC2CCCC2)cc1 | 0 | -2% | -4% | -2% | -6% | 1
COc1ccc(CNC(=O)c2ccc(CN3C(=O)C(C)=C(c4ccc(C)cc4)S3(=O)=O)cc2)cc1 | -5 | · | · | · | · | ·
COc1ccc(CCNc2ccncn2)cc1OC | 31* | -5% | 0% | 5% | -5% | 26
O=C(COC(=O)c1c(Cl)ccc(Cl)c1Cl)NC1CCS(=O)(=O)C1 (stereo unspecified) | 1 | -2% | -1% | -2% | -6% | 18
CN(CCCC(=O)O)c1ccc(N=Nc2ccc([N+](=O)[O-])cc2)cc1 | -18 | · | -1% | ? | -9% | -87*
COc1ccc(NC(=O)c2cnn(-c3ccccc3)c2C)c(OC)c1 | 0 | 4% | -10% | 2% | -1% | -61*
CCC(c1nnnn1-c1c(C)cccc1C)N1CCN(C/C=C/c2ccccc2)CC1 (stereo unspecified) | -4 | · | · | · | · | ?
Cc1ccc(NC(=O)Cn2ncc(Cl)c(Cl)c2=O)cc1S(=O)(=O)N1CCCCC1 | -14 | ? | 13% | 0% | -8% | -58*
COc1ccc(-c2nc3c4ccccc4n(CC(=O)N4CCN(c5ccccc5F)CC4)c(=O)n3n2)cc1 | -20 | · | · | · | · | ·
OCC(O)COc1ccc(Cl)cc1 (stereo unspecified) | 5 | · | · | · | · | ·
CCO[C@H](Cc1ccc(OCCc2ccc(OS(C)(=O)=O)cc2)cc1)C(=O)O | -21 | · | · | · | · | ·
COc1ccc(S(=O)(=O)NCC(c2ccco2)N2CCN(c3ccc(F)cc3)CC2)cc1C (stereo unspecified) | -13 | · | · | · | · | ·
Cc1ccccc1Cn1ccn(-c2ccc(F)c(F)c2)c(=O)c1=O | 69* | · | · | · | · | ·
CCOC(=O)[C@@H]1[C@H]2COc3cc(OC)ccc3[C@H]2N2C(=O)N(c3ccc(Cl)cc3)C(=O)[C@]12C | 1 | 0% | 0% | 1% | -2% | 13
COc1ccc(N2CCN(CC(O)COCCOc3ccc(Br)cc3)CC2)cc1 (stereo unspecified) | -2 | 0% | -12% | -2% | 0% | 10
CCC(=O)N1CCc2cc(Br)cc(S(=O)(=O)N3CCCC(C(=O)O)C3)c21 (stereo unspecified) | 21 | 3% | 1% | -3% | -6% | 4
Cc1ccc(C(=O)C2CCN(CC(=O)NCc3ccc(F)cc3)CC2)cc1 | -29 | 2% | -2% | -3% | -2% | -93*
Cc1cccc(C(=O)O[C@H]2[C@H](Cc3ccccc3)NS(=O)(=O)[C@H]3CC4C=C[C@]23O4)c1 | 12 | ? | 10% | 1% | · | 4
COc1cc(OC)cc(-c2nc(-c3cccc(C)c3)no2)c1 | -2 | · | · | · | · | ·
